Results reported in PubChem BioAssay (NCI).
About 79,000 compounds went through this panel and 15% of them were active in at least one assay; those are over-represented in the sample as a whole. Values without a mark were called inactive. Active and inactive are the calls of the source. Cut-off read from the data, not from the text of the source: active = growth inhibition above about 70%; inactive = the rest.

Columns and labels:
[1] = NCI Yeast Anticancer Drug Screen. Data for the rad50 strain (AID 155);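 note: 0% = growth of vehicle-only cultures of the same strain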; conditions: S. cerevisiae rad50 strain growth inhibition, active compounds read high
Outline: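 Cells are treated with compound, grown, and their growth is then scored against vehicle-only cultures of the same repair-deficient yeast strain.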

[2] = NCI Yeast Anticancer Drug Screen. Data for the mec2-1 strain (AID 157); conditions: S. cerevisiae mec2-1 strain, active compounds read high
Outline: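 Strain: mec2-1 (DNA repair/cell cycle alteration). Compound exposure, then growth measured; inhibition expressed relative to vehicle.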

[3] = NCI Yeast Anticancer Drug Screen. Data for the sgs1 mgt1 strain (AID 161);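 note: 0% = growth of cultures given vehicle only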; conditions: S. cerevisiae sgs1 mgt1 strain, active compounds read high
Outline: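 Inhibition of yeast growth, normalised to vehicle-treated controls, is reported for a strain bearing genetic alterations in DNA damage repair.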

[4] = NCI Yeast Anticancer Drug Screen. Data for the cln2 rad14 strain (AID 165);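 note: 0% = growth equal to vehicle treated cultures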; conditions: S. cerevisiae cln2 rad14 strain, active compounds read high
Outline: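 Compounds are applied to the cln2 rad14 yeast strain, and growth is then compared with that of vehicle-treated cultures to give inhibition.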

[5] = NCI Yeast Anticancer Drug Screen. Data for the bub3 strain (AID 167); conditions: S. cerevisiae bub3 mutant strain, active compounds read high
Outline: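 Part of a panel of yeast mutants defective in DNA damage repair or cell cycle regulation. Each strain is grown with compound, and inhibition is calculated relative to solvent-treated cultures.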

[6] = NCI Yeast Anticancer Drug Screen. Data for the mlh1 rad18 strain (AID 175); conditions: S. cerevisiae mlh1 rad18 strain growth inhibition, active compounds read high
Outline: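 Read-out is yeast growth inhibition, calculated against vehicle-only controls. The compound was applied to a strain engineered with DNA damage repair alterations.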

[7] = at 5.0 µM (retest, dose inferred, filed as 0.5)
[8] = at 50.0 µM (retest, dose inferred, filed as 5.0)

SMILES | growth inhibition [1, 7] | growth inhibition [1, 8] | growth inhibition ([1]; at 50.0 µM) | growth inhibition [2, 7] | growth inhibition [2, 8] | growth inhibition ([2]; at 50.0 µM) | growth inhibition [3, 7] | growth inhibition [3, 8] | growth inhibition ([3]; at 50.0 µM) | growth inhibition [4, 7] | growth inhibition [4, 8] | growth inhibition ([4]; at 50.0 µM) | growth inhibition [5, 7] | growth inhibition [5, 8] | growth inhibition ([5]; at 50.0 µM) | growth inhibition [6, 7] | growth inhibition [6, 8] | growth inhibition ([6]; at 50.0 µM)
CN1C=COC1N=C1CCCCC1 (configuration not stated) | 13% | 10% | -24.2% | -1% | -5% | -7% | -2% | 17% | -5.2% | 11% | 0% | 16.6% | 18% | 10% | -13% | -13% | 6% | -32.1%
CCC(=O)[O][Bi]([c]1ccccc1)[c]1ccccc1 | 79% (active) | 96% (active) | 90.2% (active) | 58% | 97% (active) | 92.4% (active) | 68% | 97% (active) | 92.5% (active) | 49% | 95% (active) | 90% (active) | 81% (active) | 96% (active) | 91.5% (active) | 85% (active) | 97% (active) | 90% (active)
CC1(C)COC(c2cccc(C(O)c3ccc(Cl)cc3)c2)=N1 (configuration not stated) | 40% | 99% (active) | 47% | -19% | 99% (active) | 68% | -23% | 99% (active) | 72.5% (active) | -2% | 99% (active) | 40.5% | -21% | 99% (active) | 52.5% | 26% | 99% (active) | 54.1%
O=C(CNc1ccccc1[N+](=O)[O-])Nn1c(-c2ccccc2)nc2ccccc2c1=O | 20% | 36% | 59.1% | 2% | 33% | 38.5% | 17% | 33% | 69% | 9% | 35% | 36% | -8% | 34% | 46.7% | 10% | 48% | 75.5% (active)
CCCCCCCCCCCCCCCCOc1ccc(S(=O)(=O)N/N=c2/sc3ccc(S(=O)(=O)O)cc3n2C)cc1C(=O)O | 6% | 88% (active) | 79.6% (active) | 6% | 63% | 78.7% (active) | 0% | 76% (active) | 76% (active) | 16% | 62% | 40.2% | -3% | 83% (active) | 68.8% | -13% | 88% (active) | 73.4% (active)
COC(=O)C1(NC(=O)C(CC(=O)OCc2ccccc2)NC(=O)OCc2ccccc2)CCCCCC1 (configuration not stated) | 3% | 30% | 63% | -1% | 41% | 8.9% | -12% | 25% | 50.3% | -2% | 47% | 71.5% (active) | -22% | 66% | 56.8% | -3% | 64% | 59.1%
O=C1c2cc(Br)ccc2NC1(c1c[nH]c2ccccc12)c1c[nH]c2ccccc12 | 98% (active) | 95% (active) | 91.8% (active) | 58% | 90% (active) | 94.8% (active) | 99% (active) | 96% (active) | 94.6% (active) | 98% (active) | 94% (active) | 93.2% (active) | 95% (active) | 95% (active) | 93.8% (active) | 99% (active) | 95% (active) | 92.8% (active)
OC(CC(CC(O)(C(F)(F)F)C(F)(F)F)=NN=C(CC(O)(C(F)(F)F)C(F)(F)F)CC(O)(C(F)(F)F)C(F)(F)F)(C(F)(F)F)C(F)(F)F | 41% | 73% (active) | 83.7% (active) | 31% | 92% (active) | 84.3% (active) | 32% | 88% (active) | 78.5% (active) | 35% | 72% (active) | 72% (active) | 37% | 81% (active) | 82.7% (active) | 46% | 93% (active) | 67.6%
CCCCOC(=O)c1ccc(S(=O)(=O)c2ccc(C(=O)OCCCC)cc2)cc1 | 3% | -6% | 1.7% | 3% | -3% | 28.4% | 5% | -18% | 10% | 5% | -11% | -13.1% | 4% | -1% | 77.7% (active) | 2% | -3% | 11.1%
O=C(Oc1ccccc1)C1CCCCC1C(=O)Oc1ccccc1 (configuration not stated) | -16% | -12% | 39.2% | -19% | 10% | 26.4% | -3% | 5% | 30.4% | 10% | 33% | -2.35% | -9% | -5% | -4.5% | -11% | -6% | 31.8%
CC(CO)CCC(=O)C(C)C1C(=O)CC2CC3CC(O)CCC3(C)CC21C (configuration not stated) | 3% | 41% | 83.2% (active) | -2% | 66% | 81% (active) | 2% | 48% | 84% (active) | 4% | 88% (active) | 95.1% (active) | 2% | 85% (active) | 63.6% | 16% | 89% (active) | 90.3% (active)
COC1=CC(=O)C(O)=C/C1=C\C=C\c1ccccc1 | 67% | 97% (active) | 95% (active) | 59% | 99% (active) | 97% (active) | 84% (active) | 99% (active) | 97% (active) | 50% | 99% (active) | 95.3% (active) | 36% | 98% (active) | 96.6% (active) | 83% (active) | 99% (active) | 96.8% (active)
O=c1c2ccccc2c2ccccc2n1O | 93% (active) | 92% (active) | 97.5% (active) | 95% (active) | 95% (active) | 97% (active) | 93% (active) | 94% (active) | 96.5% (active) | 76% (active) | 89% (active) | 93.8% (active) | 88% (active) | 91% (active) | 95% (active) | 94% (active) | 94% (active) | 98.3% (active)
NC(=S)N1N=C2c3ccccc3CCC[C@H]2[C@@H]1c1ccccc1 | 23% | 34% | 73.2% (active) | 16% | 27% | 70.1% (active) | 21% | 43% | 77.1% (active) | 12% | 13% | 63.9% | 25% | 47% | 74.2% (active) | 17% | 48% | 69.5%
NC(=O)NOCC1NC(=O)NC1=O (configuration not stated) | -24% | -4% | -4.95% | -10% | -13% | -13.1% | -16% | -10% | -21.4% | 8% | -2% | -11.1% | -3% | -3% | -21.8% | 1% | 8% | -16.3%
CCc1cccc(C(C)C)c1N1C(=O)C(=O)C(c2nc3ccccc3s2)C(=O)C1=O | 65% | 65% | 85.2% (active) | 23% | 23% | 87.3% (active) | 71% (active) | 71% (active) | 83.8% (active) | 51% | 51% | 85% (active) | 34% | 34% | 86% (active) | 36% | 36% | 88.2% (active)
NC(Cc1ccc(O)cc1O)C(=O)O (configuration not stated) | 0% | 2% | 7.7% | 0% | -1% | 31% | -1% | -4% | -7% | 2% | -2% | 74.9% (active) | 5% | -4% | 3.55% | -1% | -1% | 16.4%
O=[N+]([O-])c1cc2[nH]cnc2c([N+](=O)[O-])c1NCc1ccccc1 | 0% | 47% | 68.5% | 0% | 29% | 34.3% | -1% | 45% | 80.5% (active) | -2% | 34% | 24.2% | -4% | 25% | 33.1% | -3% | 44% | 72.5% (active)
CCN(CC)c1ccc(N=Nc2ccc(-c3nc4ccc[n+](C)c4s3)cc2)cc1 | 99% (active) | 99% (active) | 89.6% (active) | 99% (active) | 99% (active) | 88.8% (active) | 99% (active) | 99% (active) | 88.2% (active) | 100% (active) | 100% (active) | 88.2% (active) | 99% (active) | 99% (active) | 91.1% (active) | 99% (active) | 99% (active) | 88.8% (active)
